What all share (experiment): RNA Bind-n-Seq (nitrocellulose filter binding and sequencing); miR-122 guide loaded in AGO2; 60 min incubation; 30 mM Tris pH 8.0, 100 mM potassium acetate, 2 mM magnesium acetate, 0.5 mM TCEP, 0.005% NP-40, 0.01 mg/ml yeast tRNA; 3 nM AGO2-miR-122, 100 nM RNA library; 60; high values mean tight binding
Common to all, as to details: protein: recombinant; tags: His6 (N-terminal, pFastBac HTA)

Assay [1] concerns the target AGO2 L192P (Homo sapiens, UniProt Q9UKV8 1-859, L192P;S387D;S824A;S828D;S831D;S834A). The method in brief:
(§1)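 Fold enrichment is each target's read fraction divided by its read fraction in the input library. Sf9 insect cells expressed His-tagged AGO2 from baculovirus; the protein was loaded with a synthetic guide RNA and purified by Ni-NTA and a biotinylated capture oligo. The bound RNA was extracted, reverse-transcribed, barcode-amplified and sequenced on Illumina.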

The target of assay [2] is AGO2 A367P (Homo sapiens, UniProt Q9UKV8 1-859, A367P;S387D;S824A;S828D;S831D;S834A). A digest of the protocol:
as §1

The target in assay [3] is AGO2 T357M (Homo sapiens, UniProt Q9UKV8 1-859, T357M;S387D;S824A;S828D;S831D;S834A). A digest of the protocol: as §1
Sequence of AGO2 T357M (Q9UKV8 whole entry T357M/S387D/S824A/S828D/S831D/S834A): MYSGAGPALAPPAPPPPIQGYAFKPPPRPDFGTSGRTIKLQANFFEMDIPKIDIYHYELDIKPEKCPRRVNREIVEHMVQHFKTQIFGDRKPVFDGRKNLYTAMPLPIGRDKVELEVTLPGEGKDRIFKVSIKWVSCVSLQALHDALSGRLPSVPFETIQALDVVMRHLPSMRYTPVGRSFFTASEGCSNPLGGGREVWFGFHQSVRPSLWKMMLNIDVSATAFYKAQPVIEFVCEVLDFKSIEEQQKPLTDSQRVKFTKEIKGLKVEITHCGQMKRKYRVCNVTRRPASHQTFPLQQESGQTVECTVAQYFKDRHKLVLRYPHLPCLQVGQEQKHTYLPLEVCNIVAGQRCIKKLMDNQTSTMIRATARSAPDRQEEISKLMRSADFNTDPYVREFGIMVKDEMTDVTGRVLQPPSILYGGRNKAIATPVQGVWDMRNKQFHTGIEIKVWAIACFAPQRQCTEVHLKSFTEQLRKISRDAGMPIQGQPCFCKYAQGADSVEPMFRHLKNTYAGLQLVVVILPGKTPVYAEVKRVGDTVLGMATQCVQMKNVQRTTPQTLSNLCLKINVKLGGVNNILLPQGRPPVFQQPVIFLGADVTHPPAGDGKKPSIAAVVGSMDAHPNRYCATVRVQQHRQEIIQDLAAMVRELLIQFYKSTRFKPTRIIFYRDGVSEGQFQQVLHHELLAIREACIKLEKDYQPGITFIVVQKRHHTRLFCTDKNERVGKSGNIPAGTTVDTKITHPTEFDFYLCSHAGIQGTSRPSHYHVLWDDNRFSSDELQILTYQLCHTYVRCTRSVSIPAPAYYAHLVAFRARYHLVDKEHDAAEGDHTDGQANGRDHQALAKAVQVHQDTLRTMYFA

Sequence of AGO2 L192P (Q9UKV8 whole entry L192P/S387D/S824A/S828D/S831D/S834A): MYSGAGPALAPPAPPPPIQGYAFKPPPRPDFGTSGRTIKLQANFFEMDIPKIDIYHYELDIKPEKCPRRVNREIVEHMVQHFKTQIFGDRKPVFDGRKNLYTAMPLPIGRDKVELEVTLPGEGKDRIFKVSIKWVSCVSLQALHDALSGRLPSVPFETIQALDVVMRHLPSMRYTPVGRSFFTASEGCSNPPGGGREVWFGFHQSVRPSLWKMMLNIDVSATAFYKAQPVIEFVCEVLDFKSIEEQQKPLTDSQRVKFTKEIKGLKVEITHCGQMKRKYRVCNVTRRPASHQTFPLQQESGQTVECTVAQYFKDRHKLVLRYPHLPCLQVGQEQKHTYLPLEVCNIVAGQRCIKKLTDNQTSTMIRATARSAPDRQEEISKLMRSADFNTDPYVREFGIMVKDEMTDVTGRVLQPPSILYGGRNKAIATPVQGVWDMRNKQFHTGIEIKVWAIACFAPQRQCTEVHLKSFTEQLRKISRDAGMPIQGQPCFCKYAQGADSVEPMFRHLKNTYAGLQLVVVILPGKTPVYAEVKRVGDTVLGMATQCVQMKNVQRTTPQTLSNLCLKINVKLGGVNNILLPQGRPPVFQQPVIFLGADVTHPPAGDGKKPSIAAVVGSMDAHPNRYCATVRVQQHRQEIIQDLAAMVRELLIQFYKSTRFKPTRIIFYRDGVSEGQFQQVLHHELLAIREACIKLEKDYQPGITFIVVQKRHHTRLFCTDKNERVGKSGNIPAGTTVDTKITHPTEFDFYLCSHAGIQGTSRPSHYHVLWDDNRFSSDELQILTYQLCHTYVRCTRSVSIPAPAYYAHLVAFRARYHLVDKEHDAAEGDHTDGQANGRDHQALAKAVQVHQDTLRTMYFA
Sequence of AGO2 A367P (Q9UKV8 whole entry A367P/S387D/S824A/S828D/S831D/S834A): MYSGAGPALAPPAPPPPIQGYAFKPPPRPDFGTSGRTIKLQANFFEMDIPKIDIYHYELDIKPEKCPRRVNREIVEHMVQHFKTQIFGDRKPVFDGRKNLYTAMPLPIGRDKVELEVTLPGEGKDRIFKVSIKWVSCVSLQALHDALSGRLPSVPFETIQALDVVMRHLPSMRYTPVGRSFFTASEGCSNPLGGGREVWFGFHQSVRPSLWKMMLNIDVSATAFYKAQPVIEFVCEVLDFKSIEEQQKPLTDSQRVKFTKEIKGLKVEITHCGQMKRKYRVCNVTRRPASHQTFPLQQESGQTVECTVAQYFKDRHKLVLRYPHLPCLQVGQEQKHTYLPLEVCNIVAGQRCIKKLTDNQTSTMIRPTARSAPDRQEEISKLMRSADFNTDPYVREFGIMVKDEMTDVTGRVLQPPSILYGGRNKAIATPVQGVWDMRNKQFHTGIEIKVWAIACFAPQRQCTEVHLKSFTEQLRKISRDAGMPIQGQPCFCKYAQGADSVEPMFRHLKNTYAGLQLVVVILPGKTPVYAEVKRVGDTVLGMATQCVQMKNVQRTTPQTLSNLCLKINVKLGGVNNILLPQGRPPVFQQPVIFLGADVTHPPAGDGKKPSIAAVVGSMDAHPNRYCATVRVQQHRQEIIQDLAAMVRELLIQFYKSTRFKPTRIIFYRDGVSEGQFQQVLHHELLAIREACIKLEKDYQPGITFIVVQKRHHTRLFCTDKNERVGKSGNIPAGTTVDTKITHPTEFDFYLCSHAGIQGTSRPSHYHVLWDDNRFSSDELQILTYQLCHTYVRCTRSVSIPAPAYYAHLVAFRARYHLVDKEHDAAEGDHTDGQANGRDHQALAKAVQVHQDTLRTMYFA

B1: GTGTTTCG (ssRNA)
RNA 1: GAGUUCUACAGUCCGACGAUCCCAACGUGUUUCGCACCUGGAAUUCUCGGGUGCCAA
RNA 2: UGGAGUGUGACAAUGGUGUUUG
DNA 1: GATCGTCGGACTGTAGAACTC
DNA 2: TTGGCACCCGAGAATTCCA
modifications: constant regions annealed to DNA blockers; guide miR-122 5' phosphate
With B1, the binding signal in assay [1] was 0.36 fold enrichment over input; in assay [2], 0.133 fold enrichment over input; in assay [3], 0.483 fold enrichment over input.

B2: ACGTCCCG (ssRNA)
RNA 1: GAGUUCUACAGUCCGACGAUCCCAACACGUCCCGCACCUGGAAUUCUCGGGUGCCAA
RNA 2: UGGAGUGUGACAAUGGUGUUUG
DNA 1: GATCGTCGGACTGTAGAACTC
DNA 2: TTGGCACCCGAGAATTCCA
modifications: constant regions annealed to DNA blockers; guide miR-122 5' phosphate
Take B2: the binding signal in assay [1] is 0.332 fold enrichment over input; in assay [2], 0.141 fold enrichment over input; in assay [3], 0.443 fold enrichment over input.

B3: ACGCCCTG (ssRNA)
RNA 1: GAGUUCUACAGUCCGACGAUCCCAACACGCCCUGCACCUGGAAUUCUCGGGUGCCAA
RNA 2: UGGAGUGUGACAAUGGUGUUUG
DNA 1: GATCGTCGGACTGTAGAACTC
DNA 2: TTGGCACCCGAGAATTCCA
modifications: constant regions annealed to DNA blockers; guide miR-122 5' phosphate
On to B3, for which the values for the binding signal in assay [1], in assay [2] and in assay [3] were 0.4 fold enrichment over input, 0.147 fold enrichment over input and 0.519 fold enrichment over input, respectively.

B4: GCATTTTG (ssRNA)
RNA 1: GAGUUCUACAGUCCGACGAUCCCAACGCAUUUUGCACCUGGAAUUCUCGGGUGCCAA
RNA 2: UGGAGUGUGACAAUGGUGUUUG
DNA 1: GATCGTCGGACTGTAGAACTC
DNA 2: TTGGCACCCGAGAATTCCA
modifications: constant regions annealed to DNA blockers; guide miR-122 5' phosphate
As to B4, the binding signal in assay [1] was 0.36 fold enrichment over input; in assay [2], 0.127 fold enrichment over input; in assay [3], 0.449 fold enrichment over input.

B5: ATGTTCCG (ssRNA)
RNA 1: GAGUUCUACAGUCCGACGAUCCCAACAUGUUCCGCACCUGGAAUUCUCGGGUGCCAA
RNA 2: UGGAGUGUGACAAUGGUGUUUG
DNA 1: GATCGTCGGACTGTAGAACTC
DNA 2: TTGGCACCCGAGAATTCCA
modifications: constant regions annealed to DNA blockers; guide miR-122 5' phosphate
Consider B5, for which the binding signal was 0.352 fold enrichment over input in assay [1], 0.121 fold enrichment over input in assay [2] and 0.475 fold enrichment over input in assay [3].

B6: ACGTTTTG (ssRNA)
RNA 1: GAGUUCUACAGUCCGACGAUCCCAACACGUUUUGCACCUGGAAUUCUCGGGUGCCAA
RNA 2: UGGAGUGUGACAAUGGUGUUUG
DNA 1: GATCGTCGGACTGTAGAACTC
DNA 2: TTGGCACCCGAGAATTCCA
modifications: constant regions annealed to DNA blockers; guide miR-122 5' phosphate
Consider B6, for which the results for the binding signal in assay [1], in assay [2] and in assay [3] were 0.342 fold enrichment over input, 0.136 fold enrichment over input and 0.495 fold enrichment over input, respectively.

B7: GCATCCCG (ssRNA)
RNA 1: GAGUUCUACAGUCCGACGAUCCCAACGCAUCCCGCACCUGGAAUUCUCGGGUGCCAA
RNA 2: UGGAGUGUGACAAUGGUGUUUG
DNA 1: GATCGTCGGACTGTAGAACTC
DNA 2: TTGGCACCCGAGAATTCCA
modifications: constant regions annealed to DNA blockers; guide miR-122 5' phosphate
With B7, the values for the binding signal in assay [1], in assay [2] and in assay [3] were 0.376 fold enrichment over input, 0.143 fold enrichment over input and 0.478 fold enrichment over input, respectively.

B8: GTGTTTTG (ssRNA)
RNA 1: GAGUUCUACAGUCCGACGAUCCCAACGUGUUUUGCACCUGGAAUUCUCGGGUGCCAA
RNA 2: UGGAGUGUGACAAUGGUGUUUG
DNA 1: GATCGTCGGACTGTAGAACTC
DNA 2: TTGGCACCCGAGAATTCCA
modifications: constant regions annealed to DNA blockers; guide miR-122 5' phosphate
For the molecule B8, the binding signal in assay [1] was 0.344 fold enrichment over input; in assay [2], 0.129 fold enrichment over input; in assay [3], 0.483 fold enrichment over input.

B9: GTATTTTG (ssRNA)
RNA 1: GAGUUCUACAGUCCGACGAUCCCAACGUAUUUUGCACCUGGAAUUCUCGGGUGCCAA
RNA 2: UGGAGUGUGACAAUGGUGUUUG
DNA 1: GATCGTCGGACTGTAGAACTC
DNA 2: TTGGCACCCGAGAATTCCA
modifications: constant regions annealed to DNA blockers; guide miR-122 5' phosphate
On to B9, for which the results for the binding signal in assay [1], in assay [2] and in assay [3] were 0.384 fold enrichment over input, 0.131 fold enrichment over input and 0.514 fold enrichment over input, respectively.

B10: GTACTCTA (ssRNA)
RNA 1: GAGUUCUACAGUCCGACGAUCCCAACGUACUCUACACCUGGAAUUCUCGGGUGCCAA
RNA 2: UGGAGUGUGACAAUGGUGUUUG
DNA 1: GATCGTCGGACTGTAGAACTC
DNA 2: TTGGCACCCGAGAATTCCA
modifications: constant regions annealed to DNA blockers; guide miR-122 5' phosphate
Regarding B10, the results for the binding signal in assay [1], in assay [2] and in assay [3] were 0.425 fold enrichment over input, 0.181 fold enrichment over input and 0.539 fold enrichment over input, respectively.

B11: ACGTTTCG (ssRNA)
RNA 1: GAGUUCUACAGUCCGACGAUCCCAACACGUUUCGCACCUGGAAUUCUCGGGUGCCAA
RNA 2: UGGAGUGUGACAAUGGUGUUUG
DNA 1: GATCGTCGGACTGTAGAACTC
DNA 2: TTGGCACCCGAGAATTCCA
modifications: constant regions annealed to DNA blockers; guide miR-122 5' phosphate
On to B11, for which the binding signal in assay [1] is 0.338 fold enrichment over input; in assay [2] it was 0.13 fold enrichment over input; in assay [3] it was 0.445 fold enrichment over input.

B12: ACGTTCTG (ssRNA)
RNA 1: GAGUUCUACAGUCCGACGAUCCCAACACGUUCUGCACCUGGAAUUCUCGGGUGCCAA
RNA 2: UGGAGUGUGACAAUGGUGUUUG
DNA 1: GATCGTCGGACTGTAGAACTC
DNA 2: TTGGCACCCGAGAATTCCA
modifications: constant regions annealed to DNA blockers; guide miR-122 5' phosphate
On to B12, for which the figures for the binding signal in assay [1], in assay [2] and in assay [3] were 0.334 fold enrichment over input, 0.128 fold enrichment over input and 0.445 fold enrichment over input, respectively.

The record behind these values is PMC12529666, “Dysregulation of AGO2-miRNA dynamics underlies the AGO2-associated Lessel–Kreienkamp syndrome”.
